# Screens from PubChem BioAssay.
# The list is not random: actives were taken first. Their share in the collection is about 3.8%.
# MITF act: increases MITF-driven TRPM1 promoter luciferase signal; SK-MEL-5 TRPM1-promoter luciferase, 24 h; % of positive control, neutral wells = 0; 0.75% of 300,000 active; activation, % at 12.5 µM;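 active = mean activation of at least 80% with every replicate also reaching 80%; inconclusive = mean reaches 80% but some replicate falls short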;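 note: 0% = neutral control wells and 100% = parthenolide positive control wells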
# Wnt act: activates Wnt/beta-catenin signaling in a reporter cell assay | activator, plate reader | activation, % at 9.35 µM | 1.2% of 300,000 active | AID 743398; in the data active = activation above about 30%, passing the limit was not always enough; inconclusive = no clear call, values can overlap the other calls;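 note: 0% = neutral control wells and 100% = positive control wells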
# HSF-1 act: increases HSF-1 driven luciferase reporter signal; NIH3T3-HGL HSF-1 luciferase reporter, MG132, 8 h; 100% = twice DMSO control signal; 1.7% of 300,000 active; activation, % at 9 µM;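 active = mean replicate activation of at least 50% with a set share of replicates each reaching 50%; inconclusive = only one of those two conditions met; inactive = mean below 50% and too few replicates reaching it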;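 note: 0% = median of the neutral control wells and 100% = twice that signal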
# HSF1 inh: HSF1 inhibition; activity change, negative = inhibition, % at 7.5 µM (by protocol); NIH3T3-HGL HSE-luciferase, MG132-induced, luminescence 8 h; hits give low values; 0.77% of 300,000 active;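 active = more than half of replicate wells show activity change below -50%, luminescence cut by over half; inconclusive = some wells, but at most half, below -50%; inactive = no replicate well below -50%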;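 note: luciferase reports HSF-1 transcriptional activity via heat shock element; 0% = median of DMSO wells and -100% = zero luminescence signal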
# esBAF inh: blocks esBAF chromatin remodeling in mouse ES cells. reporter increase, % at 12.5 µM. 2% of 350,000 active. Bmi1-luciferase knock-in reporter, 24 h; 100% = twice the neutral-well signal; in the data active = activation above about 40%; inconclusive = no clear call, values can overlap the other calls;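 note: 0% = median of the plate's neutral control wells and 100% = double that signal; a rise in the Bmi1 reporter signal indicates esBAF inhibition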
# * = called active by the depositor; u = inconclusive; x = not tested or not shown; ! = repeats disagree.
SMILES,MITF act,Wnt act,HSF-1 act,HSF1 inh,esBAF inh
CC12CCC(=O)C=C1CCC1C2CCC2(C)C(O)CCC12 (configuration not stated),-13.8,-3.0,x,x,10.1
CNC(=S)N(C)CCc1cc2c(c(OC)c1/C=C1/C(=O)NC(=O)N(C)C1=O)OCO2,x,0.5,6.2,-0.7,-2.2
O=C1CN=C(c2ccccc2)c2ccccc2N1Cc1ccc(C(F)(F)F)cc1,-16.5,x,26.3,12.6,1.1
COc1ccc(C2=CC(c3ccc(OC)c(OC)c3)c3c(c4ccccc4oc3=O)O2)cc1OC (configuration not stated),-29.9,0.9,-64.1,-56.0*,7.8
CN[C@H]1C[C@H]2O[C@@](C)([C@H]1OC)n1c3ccccc3c3c4c(c5c6ccccc6n2c5c31)C(=O)NC4,x,x,-87.8,-85.2*,x
CCNC(=S)N(C)CCc1cc2c(c(OC)c1C=C1C(=O)N(C)C(=O)N(C)C1=O)OCO2,x,-2.0,-88.2,-84.5*,6.1
CCN(CC)C(=O)c1ccc(NC(=O)Nc2ccccc2F)cc1,-27.9,-2.5,-70.5,-64.4*,x
CN1CCc2cc(O)cc3c2[C@H]1Cc1ccc(O)c(O)c1-3,10.0,-2.7,78.5*,73.7,-6.2
COc1cc(OC)c2c(c1)OCC1CON(C)C21 (configuration not stated),0.9,-0.8,-80.8,-78.0*,x
CCCNC(=O)[C@@H]1[C@@H](CO)[C@@H]2Cn3c(cccc3=O)[C@@H]2N1C,x,x,x,x,3.3
C[C@]12CC[C@H]3[C@@H](CCC4=CC(=O)CC[C@@]43C)[C@@H]1CC[C@@H]2O,-25.0,33.3*!,x,x,5.3
O=c1[nH]c(=O)n(Cc2ccccc2)c(O)c1C=NCCN1CCNCC1,-8.4,0.3,-88.7,-84.8*,-6.8
CN(C)C(=O)[C@H]1[C@H](CO)[C@H]2Cn3c(cccc3=O)[C@@H]1N2CC1CC1,x,x,x,x,-4.9
COC(=O)[C@@H]1[C@@H](CO)[C@@H]2Cn3c(ccc(-c4ccccc4F)c3=O)[C@H]1N2C(C)=O,x,x,x,x,-1.8
CCN(CC)C(=O)c1ccc(NC(=O)CCCSc2ccccc2)cc1,5.6,-2.2,-3.2,-3.2,10.2
Fc1cccc(F)c1CN1CCN(c2ccc(Cl)cc2)CC1,15.0,-0.2,59.9*,15.4,10.5
COC(=O)[C@@H]1[C@@H](C(=O)OC)C2(c3ccccc3-c3ccccc32)N(c2ccc(Cl)cc2)N1C#N,-93.0,x,-95.6,-95.8*,x
COC(=O)[C@H]1[C@H](CO)[C@H]2Cn3c(ccc(-c4cccnc4)c3=O)[C@@H]1N2S(=O)(=O)c1ccccc1F,x,x,x,x,-1.5
CCOc1cc(C2NCc3ccccc3-n3cccc32)ccc1O (configuration not stated),-4.5,x,9.4,3.8,x
Cc1oc(-c2ccccc2Cl)nc1CN1C(=O)CN=C(c2ccccc2)c2ccccc21,x,-14.0,94.6*,59.5,4.2
CC/C(=N\NC(N)=O)c1c(O)[nH]c(=O)[nH]c1=O,-1.5,73.6*,-1.9,-0.3,x
COc1ccc(O)c(CN2CCCC(C(=O)c3sccc3C)C2)c1 (configuration not stated),5.0,0.4,16.1,7.4,x
CN(C)C(=O)Oc1ccc2c(c1)O/C(=C\c1ccc(Cl)cc1)C2=O,103.7*,8.9,56.5*,44.3,u
O=C(O)[C@H]1[C@H](CO)[C@H]2Cn3c(ccc(C4=CCCCC4)c3=O)[C@@H]1N2C(=O)Cc1ccccn1,x,x,x,x,-0.6
CCOc1cccc(C2NCc3ccccc3-n3cccc32)c1O (configuration not stated),-4.6,5.4,92.6*,79.8,13.3
SMILES,MITF act,Wnt act,HSF-1 act,HSF1 inh,esBAF inh
O=C(O)[C@@H]1[C@@H](CO)[C@@H]2Cn3c(ccc(-c4ccncc4)c3=O)[C@H]1N2C(=O)C1CCCCC1,x,x,x,x,0.0
CC/C(=N\Nc1ccccc1)c1c(O)[nH]c(=O)[nH]c1=O,x,4.1,17.2,-6.0,-5.1
CN(C)C(=O)Oc1ccc2c(c1)O/C(=C\c1cccc(Cl)c1)C2=O,64.5,4.1,35.4,14.1,u
COc1ccc(C2C(C#N)=C(N)Oc3c2c(=O)oc2ccccc32)cc1Cn1cc([N+](=O)[O-])cn1 (configuration not stated),1.6,x,20.9,1.2,x
CC(=O)c1c(C)n(CCCOC(C)C)c2ccc(O)cc12,1.4,x,-67.0,-55.9*,-7.4
COC(=O)C[C@]1(C(=O)OC)CN(C#N)N(c2ccc(Cl)cc2)C12c1ccccc1-c1ccccc12,-94.9,-21.7,-93.7,-94.2*,x
Cc1ccsc1C(=O)C1CCCN(Cc2ccccc2O)C1 (configuration not stated),3.2,-0.9,58.0*,20.0,x
